FLuc counter: counter-screen for miR-21 project: firefly luciferase inhibitors or activators; P08659; purified FLuc, Km substrates, luminescence inhibition; Potency, µM (top dose mostly 57.5 µM), actives largely listed as inhibitors; actives 6.9% (n = 360,000); note: nearly all actives have a fitted effect of over 55% in size
Target sequence (P08659 whole entry, looked up): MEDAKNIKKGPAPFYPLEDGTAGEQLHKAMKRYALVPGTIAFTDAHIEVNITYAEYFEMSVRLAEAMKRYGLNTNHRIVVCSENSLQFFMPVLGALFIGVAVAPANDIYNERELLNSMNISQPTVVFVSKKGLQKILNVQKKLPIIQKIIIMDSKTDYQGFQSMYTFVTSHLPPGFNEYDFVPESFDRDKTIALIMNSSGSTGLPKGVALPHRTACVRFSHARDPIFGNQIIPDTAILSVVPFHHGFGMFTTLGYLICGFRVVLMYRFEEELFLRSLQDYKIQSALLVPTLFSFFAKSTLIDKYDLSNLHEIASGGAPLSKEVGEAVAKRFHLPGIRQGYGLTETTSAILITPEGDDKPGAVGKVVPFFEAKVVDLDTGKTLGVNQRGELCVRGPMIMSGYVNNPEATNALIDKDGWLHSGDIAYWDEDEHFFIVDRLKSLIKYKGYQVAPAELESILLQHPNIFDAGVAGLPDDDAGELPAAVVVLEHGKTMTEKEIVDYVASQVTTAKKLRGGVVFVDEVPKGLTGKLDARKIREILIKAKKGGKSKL
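Purified P. pyralis luciferase, 10 nM final, with Km-level 10 uM D-luciferin and 10 uM ATP in 50 mM Tris acetate pH 7.5, 10 mM Mg acetate, 0.01% Tween-20, 0.05% BSA; 6-point qHTS titration about 60 µM downward; luminescence read.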
Rab9 prom act: activators of Rab9 promoter; Huh7 Rab9 promoter-luciferase reporter, luminescence, 24 h; Potency, µM (highest dose often 9.22 µM), usual class: activators; actives 2.8% (n = 320,000); AID 485297; note: nearly all actives have a fitted effect of over 60% in size
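Luminescence read-out: Huh7 cells stably expressing Rab9-luciferase, treated 24 h with compound at 37 °C, then lysed with luciferase reagent for 10 min at ambient before reading.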
ELG1 repair inh: ELG1-dependent DNA repair inhibition; actives 2.3% (n = 330,000); AID 504467; HEK293T ELG1-luciferase reporter, luminescence, 16 h; DNA damage induced by 5-fluorouridine; Potency, µM (highest dose often 46.1 µM), most hits filed as inhibitors; note: nearly all actives have a fitted effect of over 55% in size
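Luminescence from the luciferase reporter, measured 30 min after ONE-Glo reagent at room temperature, was the read-out. Beforehand, 2,000 cells per well were exposed for 16 hr at 37 °C to 5-fluorouridine together with compound or vehicle.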
ELG1 genotox: genotoxicity induction in ELG1-luciferase HEK293T cells; HEK293T ELG1-luciferase reporter, luminescence, 16 h; Potency, µM (highest dose often 46 µM), actives largely listed as activators; actives 1.3% (n = 330,000); note: nearly all actives have a fitted effect of over 60% in size
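After overnight (16 hr) compound treatment at 37 °C, ELG1-luciferase HEK293T cells were lysed with ONE-Glo; luminescence quantified 30 min later at room temperature.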
SMN2 splice up: increases expression of the SMN2 splice variant; HEK293 SMN2-luciferase splicing reporter, luminescence, 30-36 h; Potency, µM (titrated, usually from 46.1 µM), usual class: activators; actives 2.8% (n = 210,000); AID 1458; note: nearly all actives have a fitted effect of over 55% in size
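qHTS luciferase splicing reporter: luminescence rises when SMN2 exon 7 is included in transfected HEK293 cells. Compound exposure lasted 30-36 h at 37C, with 4.5 mM final sodium butyrate as control, followed by a ONE-Glo read.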
NPC1 promoter act: NPC1 promoter activation; Huh7 NPC1 promoter luciferase reporter, 24 h; Potency, µM (top dose mostly 9.22 µM), hits mostly activators; actives 2.4% (n = 320,000); AID 485313; note: nearly all actives have a fitted effect of over 60% in size
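Luciferase expression driven by the NPC1 promoter was measured in stably transfected Huh7 cells after a 24 h compound incubation, using a luciferase reagent and a luminescence read.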
Each line names hits and unclear results; the compound was inactive in the other large screens. Rows were chosen to be rich in hits. Some 9.3% of all compounds tested hit in one or more screens of this group. Calls come from the whole dose curve; as a rule, active = well fitted curve in the direction sought with a large enough effect; inconclusive = small, poorly fitted or top-dose-only effect, or another doubt; inactive = no such curve, though single readings can be large; an effect the other way counts as inactive or inconclusive.

O=C(NCCCc1ccc(F)cc1)C1CCC(=O)N(CC2CCCCC2)C1 (centres undefined)	none (no result: SMN2 splice up)
Cc1c(/C=C/C(=O)c2cccs2)cnn1C	FLuc counter 9.5µM, Rab9 prom act inconclusive, ELG1 repair inh inconclusive, ELG1 genotox 21µM, NPC1 promoter act inconclusive
COc1cc(C=O)ccc1OCCOc1ccccc1[N+](=O)[O-]	FLuc counter 21µM, ELG1 repair inh inconclusive
COc1ccccc1OCCNC(=O)c1cccc(S(=O)(=O)N2CCN(C)CC2)c1	FLuc counter 13µM (no result: SMN2 splice up)
CCN(C(=O)c1cnc(NC(C)C)cc1C(F)(F)F)c1ccc(Cl)cc1	ELG1 repair inh 18µM (no result: SMN2 splice up)
COc1cc(/C=N/NC(=O)Nc2ccccc2)ccc1OC(C)=O	FLuc counter 10.7µM, Rab9 prom act inconclusive, ELG1 repair inh inconclusive, ELG1 genotox inconclusive, SMN2 splice up inconclusive
CCOCCc1nnc(NC(=O)C(=O)c2cc(C)n(-c3ccc(Cl)cc3)c2C)s1	none (no result: Rab9 prom act, ELG1 repair inh, ELG1 genotox, SMN2 splice up, NPC1 promoter act)
CN1C(=O)CC(c2ccco2)Sc2ccccc21 (centres undefined)	ELG1 repair inh inconclusive, ELG1 genotox inconclusive, SMN2 splice up inconclusive
O=C(CN1C2CCCC1CC(NC(=O)C1CCCCC1)C2)NCc1ccc(F)cc1 (centres undefined)	ELG1 repair inh 12µM (no result: SMN2 splice up)
COC(=O)c1cc(C(=O)Nc2nc3ccccc3[nH]2)cc([N+](=O)[O-])c1	FLuc counter 4.8µM (no result: SMN2 splice up)
CC(=O)Nc1ccc(NC(=O)C(F)(F)F)cc1	none
Cc1ccc(CNc2ncccc2-c2nc(-c3ccc(Cl)cc3)no2)cc1	none (no result: Rab9 prom act, ELG1 repair inh, ELG1 genotox, SMN2 splice up, NPC1 promoter act)
CC(=O)Nc1ccc2nc(NC(=O)c3cccs3)sc2c1	FLuc counter 2.1µM, Rab9 prom act 0.32µM, ELG1 repair inh inconclusive, ELG1 genotox inconclusive, NPC1 promoter act 0.63µM (no result: SMN2 splice up)
CCCn1c(NC(=O)c2ccco2)nc2ccccc21	none
O=C(c1c(F)cccc1F)N1CCC(n2nnc3cc(C(F)(F)F)ccc32)CC1	ELG1 repair inh inconclusive (no result: SMN2 splice up)
O=C1CC(=O)Nc2cc(S(=O)(=O)NCc3cccs3)ccc2N1	none (no result: SMN2 splice up)
O=C(COC(=O)CNC(=O)C1CCCCC1)Nc1ccc2c(c1)OCCO2	FLuc counter 19µM
CCCCC(=O)Nc1ccc2c(c1)oc1ccccc12	FLuc counter 8.49µM, Rab9 prom act 3.55µM, ELG1 repair inh inconclusive, ELG1 genotox inconclusive, SMN2 splice up 14.1µM, NPC1 promoter act inconclusive
Cc1cc(Cl)cc2sc(NC(=O)c3ccco3)nc12	FLuc counter 9.5µM, Rab9 prom act 2.2µM, ELG1 repair inh inconclusive, ELG1 genotox 2.9µM, NPC1 promoter act inconclusive (no result: SMN2 splice up)
COCCc1nn2c(=O)cc(COC(=O)c3ccco3)nc2s1	none (no result: Rab9 prom act, ELG1 repair inh, ELG1 genotox, SMN2 splice up, NPC1 promoter act)
OC(COc1ccc2cc(Br)ccc2c1)CN1CCN(c2ccccn2)CC1 (centres undefined)	ELG1 genotox inconclusive (no result: SMN2 splice up)
CCOC(=O)c1sc2ncn(CC(=O)Nc3cccc(C)c3)c(=O)c2c1C	none (no result: Rab9 prom act, ELG1 repair inh, ELG1 genotox, NPC1 promoter act)
Cc1ccccc1NS(=O)(=O)c1nnc(NC(=O)c2ccc(Br)cc2)s1	none (no result: SMN2 splice up)
C/C=C/c1ccc(OCCOc2cc(C=O)ccc2OC)c(OC)c1	FLuc counter 13µM, ELG1 repair inh inconclusive, SMN2 splice up 16µM
O=C(O)c1cc(Br)ccc1NN=C1CCCCC1	FLuc counter inconclusive, ELG1 repair inh inconclusive
Cc1ccccc1-c1nnc(SCc2ccc(F)cc2)o1	FLuc counter 15µM, ELG1 repair inh inconclusive, ELG1 genotox inconclusive, NPC1 promoter act inconclusive
COc1ccc(-c2cc(=O)[nH]c3ccccc23)cc1	none (no result: SMN2 splice up)
CC(=O)Nc1cccc(NC(=O)CSc2nnnn2-c2ccc3c(c2)OCO3)c1	none (no result: SMN2 splice up)
CN1CCN(c2cc(-c3ccccc3)nc3cc(-c4ccc(F)cc4)nn23)CC1	ELG1 repair inh 23µM
CCCc1ccc(-c2cc(N)n[nH]2)cc1	FLuc counter 7.6µM, Rab9 prom act inconclusive, ELG1 repair inh inconclusive, ELG1 genotox 16µM, NPC1 promoter act inconclusive
CC(=O)c1sc(NC(=O)CCS(=O)(=O)c2ccc(C)cc2)nc1C	none (no result: SMN2 splice up)
COC(=O)c1sc2ccccc2c1-n1cccc1C(=O)C(=O)Nc1ccc(OC)cc1	ELG1 repair inh 13µM, NPC1 promoter act inconclusive
Cc1cc(C)n(-c2nnc3c4ccccc4n(C)c3n2)n1	FLuc counter 4.8µM, Rab9 prom act 2.5µM, ELG1 repair inh inconclusive, ELG1 genotox inconclusive, NPC1 promoter act 1.4µM (no result: SMN2 splice up)
